From PubChem BioAssay (EPA / NIEHS) come the findings set out here.

The source made the active and inactive calls. Rule for the calls: active = hit-call score of the fitted dose curve at least 0.9, where 1 is the maximum; inactive = score below 0.9.

Assay [1] can be described thus: ATG_DR4_LXR_CIS: Attagene CIS-FACTORIAL HepG2 Assay for human Liver X Receptor (LXR), DR4 submotif (AID 2282929). The settings on record: HepG2 Attagene DR4 cis-reporter, mRNA transcription; AC50: actives raise or lower the signal unless noted; outcome: actives raise or lower the signal unless noted. The essentials:
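Cells were transfected with multiple reporter transcription units, exposed to chemicals for 24 hours, then lysed for RNA. Reporter mRNA induction was measured by RT-PCR with capillary electrophoresis detection and fitted in both directions relative to DMSO.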

The target of assay [2] is Aryl hydrocarbon receptor (Homo sapiens) (UniProt P35869). The experiment in a line: ATG_Ahr_CIS: Attagene CIS-FACTORIAL HepG2 Assay for human Aryl Hydrocarbon Receptor (Ahr) (AID 2282930). To be noted: HepG2 AhR cis-factorial reporter transcription; actives raise or lower the signal. The essentials: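 Following 24 h of chemical dosing, transfected HepG2 liver cells with cis-driven reporter units were lysed for RNA; reporter mRNA was quantified via RT-PCR and capillary electrophoresis, and responses fitted bidirectionally from DMSO.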
Sequence of Aryl hydrocarbon receptor (Homo sapiens) (P35869 whole entry, looked up): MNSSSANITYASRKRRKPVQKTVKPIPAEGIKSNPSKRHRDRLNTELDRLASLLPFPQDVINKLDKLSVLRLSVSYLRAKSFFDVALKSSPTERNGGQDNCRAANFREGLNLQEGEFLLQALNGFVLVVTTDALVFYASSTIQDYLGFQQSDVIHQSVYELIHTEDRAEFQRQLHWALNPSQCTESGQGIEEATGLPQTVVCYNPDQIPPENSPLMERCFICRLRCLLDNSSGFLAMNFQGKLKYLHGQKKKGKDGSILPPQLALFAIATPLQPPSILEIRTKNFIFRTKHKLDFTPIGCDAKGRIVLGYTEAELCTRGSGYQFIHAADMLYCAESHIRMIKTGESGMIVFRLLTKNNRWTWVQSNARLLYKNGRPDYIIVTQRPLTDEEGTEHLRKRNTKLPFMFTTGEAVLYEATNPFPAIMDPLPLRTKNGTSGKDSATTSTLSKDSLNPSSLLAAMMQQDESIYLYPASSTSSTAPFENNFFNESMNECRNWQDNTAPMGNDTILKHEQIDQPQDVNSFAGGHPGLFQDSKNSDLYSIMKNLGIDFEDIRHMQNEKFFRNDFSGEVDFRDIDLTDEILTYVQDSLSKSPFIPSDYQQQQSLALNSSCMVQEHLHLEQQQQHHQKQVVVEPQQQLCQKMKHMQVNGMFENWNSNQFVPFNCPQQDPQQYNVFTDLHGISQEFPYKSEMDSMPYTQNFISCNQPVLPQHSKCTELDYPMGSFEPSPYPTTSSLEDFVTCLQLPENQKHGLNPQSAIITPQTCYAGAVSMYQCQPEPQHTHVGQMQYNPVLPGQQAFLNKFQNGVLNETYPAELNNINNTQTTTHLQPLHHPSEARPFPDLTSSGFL

Assay [3] is described as follows: ATG_AP_1_CIS: Attagene CIS-FACTORIAL HepG2 Assay for human Activator Protein 1 (AP-1) (AID 2282931). The settings on record: HepG2 Attagene cis-factorial AP-1 reporter mRNA; actives raise or lower the signal. In a few lines: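 Endogenous transcription-factor activity in human HepG2 liver cells is read through a cis-promoter reporter transcript, sampled 24 h after dosing. Detection uses RT-PCR with capillary electrophoresis; values come from bidirectional fitting relative to DMSO.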

The nature of assay [4]: ATG_AP_2_CIS: Attagene CIS-FACTORIAL HepG2 Assay for human Activator Protein 2 (AP-2) (AID 2282932). To be noted: HepG2 AP-2 cis-reporter, Attagene transcription factor profiling; AC50: actives raise or lower the signal unless noted; outcome: actives raise or lower the signal unless noted. In a few lines:
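HepG2 cells were transiently transfected with multiple cis-promoter reporter transcription units and dosed for 24 h. Reporter mRNA was measured by RT-PCR with capillary electrophoresis fluorescence; bidirectional fits relative to DMSO baseline.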

Assay [5] in a line: ATG_BRE_CIS: Attagene CIS-FACTORIAL HepG2 Assay for human Bone Morphogenetic Protein (BMP) Response Element (BRE) (AID 2282933). To be noted: HepG2 BMP response element reporter, Attagene transcription factor profiling; actives raise or lower the signal. The essentials: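 Gain- or loss-of-signal was derived by bidirectional fitting against DMSO controls. The signal came from reporter mRNA, measured by RT-PCR and capillary electrophoresis, in HepG2 cells transiently carrying multiple reporter units and dosed for 24 h.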

Assay [6] has as its target Retinoic acid receptor alpha (Homo sapiens) (UniProt P10276). Description: ATG_DR5_RAR_CIS: Attagene CIS-FACTORIAL HepG2 Assay for human Retinoic Acid Receptor Alpha (RARE), DR5 submotif (AID 2282934). The settings on record: HepG2 Attagene cis-factorial RARE DR5 reporter, mRNA; actives raise or lower the signal. In a few lines:
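Transfected HepG2 reporter cells are exposed to chemicals for 24 h. Then RNA is extracted and the DR5 element reporter transcript is measured by RT-PCR and capillary electrophoresis, with bidirectional curve fitting relative to DMSO.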

The target in assay [7] is Transcription factor E2F1 (Homo sapiens) (UniProt Q01094). The experiment in a line: ATG_E2F_CIS: Attagene CIS-FACTORIAL HepG2 Assay for human E2F Transcription Factor 1 (AID 2282935). The settings on record: HepG2 Attagene cis-reporter, E2F reporter RNA transcripts; actives raise or lower the signal. The essentials:
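HepG2 cells transiently transfected with multiplexed cis-element reporter units, dosed for 24 h. Reporter mRNA measured by RT-PCR, 6-FAM primer-extension labeling, HpaI digestion and capillary electrophoresis; bidirectional fit versus DMSO baseline.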

Assay [8] is described as follows: ATG_E_Box_CIS: Attagene CIS-FACTORIAL HepG2 Assay for human Enhancer Box (E-box) (AID 2282936). To be noted: HepG2 E-box cis-reporter transcription, actives raise or lower the signal. The essentials:
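HepG2 cells transiently transfected with multiplexed cis-element reporter units sensing endogenous transcription factor activity; 24 h compound exposure. Reporter mRNA measured by RT-PCR, 6-FAM primer extension, HpaI digestion and capillary electrophoresis; bidirectional fit versus DMSO.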

The nature of assay [9]: ATG_M_61_CIS: Attagene CIS-FACTORIAL HepG2 Assay for M61 Transcription Factor (Internal Marker) (AID 2282937). To be noted: HepG2 Attagene CIS-FACTORIAL M61 internal marker reporter; actives raise or lower the signal. The essentials: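 Cells were transfected with reporter units under cis-regulatory promoters, treated with chemicals for 24 h, then lysed for RNA. Reporter transcripts were quantified by RT-PCR and capillary electrophoresis, and activity was fitted bidirectionally against DMSO.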

A short description of assay [10]: ATG_EGR_CIS: Attagene CIS-FACTORIAL HepG2 Assay for human Early Growth Response 1 (EGR1) (AID 2282938). The settings on record: HepG2 Attagene CIS-FACTORIAL EGR reporter mRNA; actives raise or lower the signal. In a few lines: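 Endogenous TF activity in HepG2 liver cells was gauged through cis-promoter reporter constructs transiently transfected. After 24 h dosing, reporter mRNA was quantified by RT-PCR and capillary electrophoresis, and curves fitted in both directions versus DMSO.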

Assay [11] in a line: ATG_Ets_CIS: Attagene CIS-FACTORIAL HepG2 Assay for human Erythroblast Transformation Specific (ETS) (AID 2282941). To be noted: HepG2 ETS cis-reporter transcription; AC50: actives raise or lower the signal unless noted; outcome: actives raise or lower the signal unless noted. In a few lines: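 After transient cis-reporter transfection, HepG2 cells receive test chemical for 24 h. Reporter mRNA levels, measured by RT-PCR and capillary electrophoresis fluorescence, are analysed bidirectionally relative to the DMSO baseline.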

A short description of assay [12]: ATG_FoxO_CIS: Attagene CIS-FACTORIAL HepG2 Assay for human Forkhead box O (FoxO) (AID 2282943). The settings on record: HepG2 Attagene cis-reporter, FoxO element, mRNA; actives raise or lower the signal. The essentials:
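24 h chemical exposure, HepG2 with transient cis-MRTU transfection. RNA extraction, oligo(dT) RT, reporter-specific PCR, primer-extension labelling, HpaI digestion, CE fragment analysis; bidirectional fit, DMSO baseline.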

Assay [13] can be described thus: ATG_GATA_CIS: Attagene CIS-FACTORIAL HepG2 Assay for human GATA Binding Protein (AID 2282944). The settings on record: HepG2 GATA cis-element reporter, Attagene multiplex mRNA; actives raise or lower the signal. The essentials: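 DMSO serves as negative control and baseline for bidirectional fitting of reporter mRNA changes. HepG2 cells bearing transiently transfected cis-promoter reporters were exposed 24 h; transcripts detected via RT-PCR and capillary electrophoresis.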

The nature of assay [14]: ATG_GLI_CIS: Attagene CIS-FACTORIAL HepG2 Assay for human Zinc Finger Protein GLI1 (AID 2282945). To be noted: HepG2, Attagene cis-factorial reporter mRNA, GLI element; actives raise or lower the signal. The essentials: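 HepG2 cells transiently transfected with cis-promoter multiplexed reporter units report endogenous transcription factor activity. After 24 h chemical exposure, reporter mRNA was quantified by RT-PCR, 6-FAM labelling, HpaI digestion and capillary electrophoresis, with bidirectional fitting against DMSO.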

Assay [15] is described as follows: ATG_ISRE_CIS: Attagene CIS-FACTORIAL HepG2 Assay for human Interferon Regulatory Factor 1 (IRF1) binding to an Interferon-Stimulated Response Element (ISRE) (AID 2282948). To be noted: HepG2 ISRE cis-reporter (Attagene), mRNA transcription readout; actives raise or lower the signal. The essentials: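 Quantitation relies on labelled RT-PCR fragments separated by capillary electrophoresis. Human HepG2 cells bearing cis-promoter reporter constructs were treated 24 h; DMSO served as baseline for bidirectional fitting.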

A short description of assay [16]: ATG_M_19_CIS: Attagene CIS-FACTORIAL HepG2 Assay for M19 Transcription Factor (Internal Marker) (AID 2282939). The settings on record: HepG2 Attagene CIS-FACTORIAL M19 internal marker reporter; actives raise or lower the signal. In a few lines:
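Following a 24 h exposure, RNA from transfected HepG2 cells was reverse-transcribed, PCR-amplified with reporter-specific primers, end-labelled with 6-FAM and HpaI-digested before capillary separation. Values represent gain or loss versus DMSO.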

Assay [17] can be described thus: ATG_ERE_CIS: Attagene CIS-FACTORIAL HepG2 Assay for Estrogen Response Element (ERE) (AID 2282940). To be noted: HepG2 ERE cis-reporter, Attagene RNA transcript; actives raise or lower the signal. The essentials: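 HepG2, transient cis-reporter units, 24 h exposure. RNA isolated, oligo(dT) RT, reporter-specific PCR, FAM extension, HpaI cut, CE detection. Gain/loss-of-signal vs DMSO.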

The target in assay [18] is Hepatocyte nuclear factor 3-beta (Homo sapiens) (UniProt Q9Y261). The experiment in a line: ATG_FoxA2_CIS: Attagene CIS-FACTORIAL HepG2 Assay for human Forkhead box A2 (FOXA2) (AID 2282942). The settings on record: HepG2 cis-reporter transcription factor activity, 24 h; actives raise or lower the signal. The essentials:
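Endogenous transcription factor activity was read in HepG2 cells carrying transiently transfected cis-promoter reporter units. After 24 h dosing, reporter mRNA was quantified by RT-PCR and capillary electrophoresis, and values fitted bidirectionally versus DMSO.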

Assay [19] deals with Bile acid receptor (Homo sapiens) (UniProt Q96RI1). The experiment in a line: ATG_IR1_CIS: Attagene CIS-FACTORIAL HepG2 Assay for human Nuclear Receptor Subfamily 1 Group H Member 4 (NR1H4), IR1 submotif (AID 2282946). To be noted: IR1 reporter transcription, actives raise or lower the signal. The essentials: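 Transient MRTU transfection, HepG2; 24 h dosing; RNA → RT-PCR → 6-FAM primer extension → HpaI digest → capillary electrophoresis fluorescence. Gain/loss of signal fitted relative to DMSO.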
Sequence of Bile acid receptor (Homo sapiens) (Q96RI1 whole entry, looked up): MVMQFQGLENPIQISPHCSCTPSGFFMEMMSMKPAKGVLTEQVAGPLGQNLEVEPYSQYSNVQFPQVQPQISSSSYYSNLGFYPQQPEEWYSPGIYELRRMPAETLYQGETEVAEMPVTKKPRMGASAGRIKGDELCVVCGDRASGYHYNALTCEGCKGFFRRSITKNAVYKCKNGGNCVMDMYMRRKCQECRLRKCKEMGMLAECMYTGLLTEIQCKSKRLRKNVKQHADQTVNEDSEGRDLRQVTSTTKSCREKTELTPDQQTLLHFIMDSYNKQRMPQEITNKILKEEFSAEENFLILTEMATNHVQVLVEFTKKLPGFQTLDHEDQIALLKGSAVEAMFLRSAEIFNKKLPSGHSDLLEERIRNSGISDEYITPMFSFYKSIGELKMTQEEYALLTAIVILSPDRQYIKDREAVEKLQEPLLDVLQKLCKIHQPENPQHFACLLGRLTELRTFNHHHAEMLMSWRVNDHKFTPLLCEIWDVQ

Assay [20] is described as follows: ATG_GRE_CIS: Attagene CIS-FACTORIAL HepG2 Assay for human Glucocorticoid Response Elements (GRE) (AID 2282947). The settings on record: HepG2 GRE cis-reporter, Attagene multiplex mRNA; AC50: actives raise or lower the signal unless noted; outcome: actives raise or lower the signal unless noted. The essentials:
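HepG2 cells transiently transfected with multiple cis-promoter reporter units measure endogenous TF activity; 24 h compound exposure. Reporter mRNA quantified by RT-PCR, FAM labelling, HpaI digestion and capillary electrophoresis; bidirectional fit vs DMSO baseline.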

Sequence of Hepatocyte nuclear factor 3-beta (Homo sapiens) (Q9Y261 whole entry, looked up): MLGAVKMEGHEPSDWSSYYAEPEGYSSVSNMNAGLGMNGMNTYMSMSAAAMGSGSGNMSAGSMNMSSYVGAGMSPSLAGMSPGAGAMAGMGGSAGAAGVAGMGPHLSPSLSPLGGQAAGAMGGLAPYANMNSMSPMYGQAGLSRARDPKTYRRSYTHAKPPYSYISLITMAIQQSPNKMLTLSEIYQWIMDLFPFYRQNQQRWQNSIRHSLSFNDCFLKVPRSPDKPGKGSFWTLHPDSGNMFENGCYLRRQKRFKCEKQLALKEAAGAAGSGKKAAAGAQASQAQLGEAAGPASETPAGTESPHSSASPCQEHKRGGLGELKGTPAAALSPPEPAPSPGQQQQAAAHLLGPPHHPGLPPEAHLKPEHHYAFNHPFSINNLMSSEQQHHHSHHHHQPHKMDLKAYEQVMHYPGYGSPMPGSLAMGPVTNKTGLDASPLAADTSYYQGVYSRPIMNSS
Sequence of Transcription factor E2F1 (Homo sapiens) (Q01094 whole entry, looked up): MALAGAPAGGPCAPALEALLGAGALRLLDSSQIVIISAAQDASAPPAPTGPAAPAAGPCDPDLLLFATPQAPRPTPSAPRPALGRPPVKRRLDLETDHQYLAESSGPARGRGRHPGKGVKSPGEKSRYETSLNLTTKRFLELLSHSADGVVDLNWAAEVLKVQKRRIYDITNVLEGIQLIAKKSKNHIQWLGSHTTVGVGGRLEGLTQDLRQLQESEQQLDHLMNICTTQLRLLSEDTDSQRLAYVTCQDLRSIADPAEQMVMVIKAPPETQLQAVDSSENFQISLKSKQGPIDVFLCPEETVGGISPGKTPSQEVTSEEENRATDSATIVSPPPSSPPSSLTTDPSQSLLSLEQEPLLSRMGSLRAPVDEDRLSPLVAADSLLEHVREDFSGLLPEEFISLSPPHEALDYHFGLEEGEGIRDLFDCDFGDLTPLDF
Sequence of Retinoic acid receptor alpha (Homo sapiens) (P10276 whole entry, looked up): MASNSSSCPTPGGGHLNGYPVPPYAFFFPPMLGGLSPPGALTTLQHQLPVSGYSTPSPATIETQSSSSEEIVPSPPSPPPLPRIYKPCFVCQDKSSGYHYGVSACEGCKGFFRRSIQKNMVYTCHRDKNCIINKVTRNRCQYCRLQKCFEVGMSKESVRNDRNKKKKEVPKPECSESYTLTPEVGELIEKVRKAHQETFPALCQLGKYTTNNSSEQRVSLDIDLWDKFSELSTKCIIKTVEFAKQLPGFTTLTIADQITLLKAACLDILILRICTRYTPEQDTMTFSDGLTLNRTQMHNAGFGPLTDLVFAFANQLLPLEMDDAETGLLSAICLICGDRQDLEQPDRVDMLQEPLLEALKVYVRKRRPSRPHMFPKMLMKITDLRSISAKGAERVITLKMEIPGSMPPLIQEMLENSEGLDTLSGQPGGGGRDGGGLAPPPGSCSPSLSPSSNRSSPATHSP

Take `Cc1ccc(C)c(S(=O)(=O)O)c1`: the compound was called inactive in assay [1], in assay [2], in assay [3], in assay [4], in assay [5] and in assay [6]. Further, the outcome in [7], in [8], in assay [9], in assay [10], in assay [11] and in [12] was inactive. Besides, the compound was classed as inactive in assay [13], in assay [14] and in [15].

In the case of `CCOC=C(C(=O)OCC)C(=O)OCC`, the call in assay [1], in [2], in assay [3], in assay [4], in assay [5] and in [6] was inactive. Further, the compound was called inactive in [7], in assay [9], in assay [10], in assay [16], in assay [17] and in assay [11]. The compound was classed as inactive in assay [18], in assay [12], in [13], in [14], in assay [19] and in assay [20]. The result in assay [15] was inactive.

As for `FC(F)(F)C(F)(F)C(F)(F)C(F)(F)I`, the result in assay [1], in assay [2], in assay [3], in assay [4], in assay [5] and in assay [6] was inactive. In addition, the result in [7], in assay [9], in [10], in [17], in [11] and in [18] was inactive. Moreover, the outcome in assay [12], in assay [13], in assay [14], in assay [19], in assay [20] and in assay [15] was inactive.

In the case of `FC(F)(F)C1(F)C(F)(F)C(F)(F)C(F)(F)C(F)(C(F)(F)F)C1(F)F` (stereo unspecified), the compound was classed as inactive in assay [1], in [2], in assay [3], in assay [4], in [5] and in assay [7]. The result in [8], in [9], in assay [10], in [16], in assay [17] and in [11] was inactive. Further, the call in assay [18], in [12], in assay [13], in assay [14], in [20] and in assay [15] was inactive.

As to `CCC(C)c1nccnc1OC` (stereo unspecified), the result in assay [1], in [2], in [3], in assay [4], in assay [5] and in assay [7] was inactive. Moreover, the outcome in assay [8], in assay [9], in [10], in [16], in [17] and in assay [11] was inactive. Moreover, the result in assay [18], in [12], in assay [13], in assay [14], in assay [20] and in assay [15] was inactive.

As for `Oc1cccc2c(O)cccc12`, the result in assay [1], in assay [3], in [4], in assay [5], in assay [6] and in [7] was inactive. Also, the call in assay [9], in [10], in [16], in [11], in [12] and in [13] was inactive. Moreover, the compound was called inactive in [14], in assay [19], in assay [20] and in [15]. The AC50 (commonly the concentration giving half of the maximal activity seen) in assay [2] was 0.578 µM (active); in [17], 12.3 µM (active); in [18] it was 0.0859 µM (active).

Consider `O=C(O)CCC(F)(F)C(F)(F)C(F)(F)C(F)(F)C(F)(F)C(F)(F)F`, for which the AC50 in assay [1] is 100 µM (active). In addition, the outcome in [2], in [3], in assay [4], in assay [5], in [7] and in assay [8] was inactive. Besides, the call in assay [9], in assay [10], in assay [16], in assay [17], in assay [11] and in [18] was inactive. The call in [12], in assay [13], in [14], in [19], in [20] and in assay [15] was inactive.
